# The list is not random: actives were taken first. Their share in the collection is about 8%.
# HT1080 IDH1KD tx: qHTS for induction of synthetic lethality in tumor cells producing 2HG: qHTS for the HT-1080-IDH1KD cell line; HT-1080 IDH1 knockdown viability, ATP luminescence, 48 h; 360,000 tested, 2% active; Potency, µM (doses to about 46.1 µM), without a hit: at the highest dose activity, negative = toxicity, hits mostly cytotoxic; AID 686971, 2013;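 note: 0% = DMSO wells and -100% = cell-free medium wells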
#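 Viability of IDH1-knockdown HT-1080 fibrosarcoma cells was assessed by CellTiter-Glo after 48 h at 37 °C with titrated compound; concentration-effect curves were classified by fit quality and response size.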
# KB-V1 MDR tox: qHTS assay for MDR1-selective chemotherapeutics: Primary screen using the drug-selected MDR subline cells KB-V1; KB-V1 MDR cells viability, CellTiter-Glo, 72 h; Potency, µM (doses to about 46.1 µM), usual class: cytotoxic; 400,000 tested, 3.4% active; AID 1347076, 2019; note: % is set by controls: 0 for no effect and ±100 for the full control effect; nearly all actives have a fitted effect of over 60% in size
#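 Cytotoxicity toward P-gp-expressing KB-V1 cells was determined as loss of CellTiter-Glo luminescence after 72 h at 37 degrees C. Compounds were tested in quantitative HTS format across a concentration range, with curves fitted to normalized data.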
# SW480 rereplic: A quantitative high throughput screen for small molecules that induce DNA re-replication in SW480 colon adenocarcinoma cells. AID 624297, 2012. Potency, µM (doses to about 46.1 µM), for inactives: at the top dose re-replication activation, hits mostly activators. 340,000 tested, 1.8% active. SW480 DNA re-replication, Hoechst DNA content imaging, 48 h; note: % of control where 0% means no effect; nearly all actives have a fitted effect of over 55% in size
#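 Image-based DNA-content assay: after two days of treatment, nuclei were labelled with the DNA dye Hoechst and imaged, and hits were compounds raising the count of nuclei showing high fluorescence intensity.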
# MCF10A rereplic: A quantitative high throughput screen for small molecules that induce DNA re-replication in MCF 10a normal breast cells; MCF 10A DNA re-replication, Hoechst nuclear intensity, 48 h; Potency, µM (doses to about 46.1 µM), for inactives: at the top dose activity, positive = re-replication, hits mostly activators; 350,000 tested, 2.9% active; note: % of control where 0% means no effect; nearly all actives have a fitted effect of over 50% in size
# KB-3-1 tox: qHTS assay for MDR1-selective chemotherapeutics: Primary screen using the parental adenocarcinoma cell KB-3-1. KB-3-1 viability, CellTiter-Glo ATP luminescence, 72 h. Potency, µM (top dose mostly 46.1 µM), usual class: cytotoxic. 400,000 tested, 1.4% active; note: % is set by controls: 0 for no effect and ±100 for the full control effect; nearly all actives have a fitted effect of over 60% in size
#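 KB-3-1 parental drug-naive adenocarcinoma cells in DMEM/10% FBS, incubated 72 h at 37 C with pin-transferred compounds across a concentration series. Viability by CellTiter-Glo luminescence; concentration-response curves fitted after normalization.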
# HT1080-NT tox: qHTS for induction of synthetic lethality in tumor cells producing 2HG: qHTS for the HT-1080-NT fibrosarcoma cell line. HT-1080-NT fibrosarcoma viability, CellTiter-Glo ATP luminescence, 48 h. Potency, µM (highest dose often 46.1 µM), for inactives: at the top dose activity, negative = less viability, actives largely listed as cytotoxic. 360,000 tested, 1.6% active. AID 686970, 2013;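 note: NT is the 2HG producing partner of a matched IDH1 knockdown line; 0% = DMSO-treated cells and -100% = media-only wells without cells; nearly all actives have a fitted effect of over 55% in size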
#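 A 48-hour cytotoxicity screen used HT-1080-NT cells plated 2 hours before compound delivery. ATP-based CellTiter-Glo luminescence measured viability, normalized to DMSO and no-cell controls.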
# Numbers without * were called inactive; i = inactive; ? = inconclusive; · = no result given; ! = not confirmed by another sample; [ ] = remark or other dose. Calls come from the whole dose curve; as a rule, active = well fitted curve in the direction sought with a large enough effect; inconclusive = small, poorly fitted or top-dose-only effect, or another doubt; inactive = no such curve, though single readings can be large; an effect the other way counts as inactive or inconclusive. Potency is the fitted concentration of half-maximal effect.
SMILES,HT1080 IDH1KD tx,KB-V1 MDR tox,SW480 rereplic,MCF10A rereplic,KB-3-1 tox,HT1080-NT tox
C=CCn1c(O)c(C(CC)=Nc2ccc(N(CC)CC)cc2)c(=O)[nH]c1=O,-2%,15µM*,-4%,-1%,23µM*,2%
COc1ccc(N2CCN(Cc3nc4ccccc4[nH]3)CC2)cc1,-3%,i,-2%,-7%,i,-2%
Cc1cccc(-n2c(/C=C/c3c[nH]c4ccccc34)nc3ccccc3c2=O)c1,·,?,·,·,i,·
CC(O)(CS(=O)(=O)c1cccc(C(F)(F)F)c1)C(=O)Nc1cccc(C(F)(F)F)c1 (configuration not stated),?,i,1%,0%,i,5%[9.24 µM]
C#CC1(O)CCC2C3CCC4=CC(=O)CCC4=C3C=CC21C (configuration not stated),?,2.6µM*,-1%,28%,2.3µM*,?
CC1Cc2ccccc2CN1 (configuration not stated),·,i,·,·,i,·
O=[N+]([O-])c1ccc(-c2ccc(C=Nc3cccc4ccccc34)o2)cc1,7%[9.24 µM],i,12µM*,8.2µM*,i,?
C=CCn1c(=O)c(C=Nc2c(OC)cccc2[N+](=O)[O-])c(O)n(CCCC)c1=O,-9%,i,?,7.3µM*,i,-1%
C=CCn1c(O)c(C(C)=Nc2ccc(N(C)C)cc2)c(=O)[nH]c1=O,-19%,i,?,?,?,-4%
CC1CCC2(CC1)NC(=O)N(NC(=O)CCl)C2=O (configuration not stated),16%,i,0%,8%,i,-1%
Cc1[nH]c2ccc(OC(F)(F)F)cc2c1CCNCc1ccc(Cl)cc1,15µM*,?,16µM*,?,?,?
NC(CCc1ccccc1)c1csc(NC(=O)Nc2ccccc2Oc2ccccc2)n1 (configuration not stated),?,23µM*,·,·,?,23µM*
Cc1cc(C)cc(-n2c(=O)[nH]c3ccccc3c2=O)c1,·,i,·,·,i,·
CC(C)n1cc(C(=O)N(CC(=O)NC2CCCC2)Cc2ccccc2)cn1,1%,13µM*,6%,6%,i,5%
Cc1ccccc1-c1nc(CS(=O)CC(=O)N2CCC3(CC2)OCCO3)c(C)o1 (configuration not stated),16%,13µM*,-1%,-2%,i,1%
CC[N+](C)(CC)CCOC(=O)C(O)(c1ccccc1)c1ccccc1,·,·,0%,4%,·,·
Cc1sc2ncnc(N3CCC(C(=O)Nc4ccc(C#N)c(Cl)c4)CC3)c2c1C,?,i,0%,13µM*,i,?
CCC(C)NC(=O)CCC(=O)OC1O[C@H]2OC3(C)CC[C@H]4[C@H](C)CCC(C1C)C24OO3 (some centres not stated),7.3µM*,i,18µM*,?,5.2µM*,7.3µM*
O=C(Nc1ccc(Cl)cc1)Nc1nccs1,7.3µM*,2.6µM*,5.8µM*,7.3µM*,4.6µM*,7.3µM*
CCOC(=O)C(NC(=O)C(Cc1ccc(N(CCCl)CCCl)cc1)NC(C)=O)C(C)C (configuration not stated),1%,i,-3%,-4%,i,20%
CC1CCN2c3nc4ccccn4c(=O)c3CC3(C(=O)N(C)C(=O)N(C)C3=O)C2C1 (configuration not stated),-1%,7.3µM*,-3%,-2%,i,-17%
CC(O)(CS(=O)(=O)c1ccccc1)C(=O)Nc1ccc(C(F)(F)F)cc1 (configuration not stated),-22%,15µM*,-5%,-5%,i,?
COC(=O)C1=C(c2ccc(OCc3ccccc3)cc2)C[C@@H]2CC[C@H]1N2C(=O)NCCc1ccc(F)cc1,?,16µM*,·,·,?,-20%
C[C@H]1CN([C@@H](C)CO)C(=O)c2cc(NC(=O)Nc3cccc4ccccc34)ccc2O[C@@H]1CN(C)Cc1ccc(-c2ccccc2)cc1,-1%,?,57%,-28%,i,-30%
Cc1ccccc1NC(=O)c1cc(-c2ccccc2)n(CCCN2CCOCC2)c1C,-1%,i,-4%,14%,i,-20%
SMILES,HT1080 IDH1KD tx,KB-V1 MDR tox,SW480 rereplic,MCF10A rereplic,KB-3-1 tox,HT1080-NT tox
C=CCn1c(O)c(C(C)=Nc2ccc(N(CC)CC)cc2)c(=O)[nH]c1=O,?,12µM*,15µM*,?,5.8µM*,?
Nc1c(C(=O)NCCCc2ccccc2)c2nc3ccccc3nc2n1Cc1cccs1,-27%,15µM*,2.9µM*,?,?,?
CCCOC(=O)c1c(N)n(Cc2cccs2)c2nc3ccccc3nc12,-24%,i,?,21µM*,i,-15%
ClCCN(CCCl)c1ccc(C2=NCCc3ccccc32)cc1,14%,?,6%,?,i,2%
O=C(CSc1nc(-c2ccccc2)c(-c2ccccc2)[nH]1)Nc1nccs1,?,i,13%,?,i,?
Cc1ccc(NS(=O)(=O)c2ccc(Cl)c(N=Nc3c(O)[nH]c(=O)[nH]c3=O)c2)cc1Cl,-3%,i,-20%,?,i,-2%
CC[C@@]1(c2ccc(N)cc2)CCC(=O)NC1=O,·,·,1%,8%,·,·
O=c1[nH]c2ccccc2n1C1CCN(Cc2ccc(-c3nc4ccccc4nc3-c3ccccc3)cc2)CC1,?,23µM*,·,·,?,?
Cc1ccc(-n2c(=O)[nH]c3ccc(Br)cc3c2=O)cc1,·,?,·,·,i,·
COC(=O)C1=C(c2ccc(OCc3ccccc3)cc2)C[C@@H]2CC[C@H]1N2C(=O)NCCCCc1ccccc1,-11%,?,·,·,?,-21%
CCS(=O)(=O)N1CCN(C2CCC(C)CC2)CC1 (configuration not stated),0%,i,?,5%,i,-14%
CCC1(C2=NCCN2)Cc2ccccc2O1 (configuration not stated),4%,i,12µM*!,?,i,-3%
O=C(CN1C(=O)C(=O)N(C2CCCC2)C1=O)Nc1cc(Cl)ccc1[N+](=O)[O-],-3%,·,-3%,?,·,-2%
CCCCCn1c(N)c(C(=O)NCc2cccs2)c2nc3ccccc3nc21,?,13µM*,2.6µM*,5.2µM*,?,?
CCN(CC)Cc1cc(Nc2ccnc3cc(Cl)ccc23)ccc1O,21µM*!,?,-14%,?,i,10µM*!
